± gives the standard deviation of the averaged measurements. The full ranking holds about 25,000 sequences; the median of “ln(normalized median fluorescence intensity)” is about 10, and the highest 2% start at about 12. This is one part of a sample in which the highest values are shown more often than they occur.
System: PfAP2-G AP2 domain (GST-tagged)
Test: gcPBM binding intensity (ln(normalized median fluorescence intensity)); higher = stronger DNA binding
Outline: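 Each value is the highest Masliner-normalised natural-log median intensity across replicate spots of either orientation of a probe. The probes were primer-extended double-stranded 36-bp intergenic genomic sequences on an Agilent 4 × 180k array, alongside negative controls, exposed for 1 h to GST-tagged P. falciparum DNA-binding domains expressed in E. coli. Bound protein was picked up with Alexa488 anti-GST antibody and scanned at 488 nm.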

In order of falling “gcPBM binding intensity (ln)” value:
1. ATAAATATAACATATTGTACCCTTAAAAAGGAACAA [XGTACX_site352]  11.7 ± 0.96
2. ATAATATATTTTTGTAGTACACTTCTGGTAATATCG [XGTACX_site2402]  11.7 ± 1
3. TATATATAAAGGTGTACACATATATATATATCTGTA [CACACA_site5311]  11.7 ± 0.98
4. ATACAATAAAGGTGTACACATATATGATGCAAGATG [CACACA_site5897]  11.7 ± 0.93
5. ACATATATATAAAGGTGTACACATATATATATATAT [XGTACX_site4779]  11.7 ± 0.76
6. ATATGTATATATAAAAGTACGCGTAAAAAAAAAAAA [XGTACX_site5377]  11.7 ± 1.3
7. GCCTATATGTTTAGTTGTACTCCTAATATTATTTGT [XGTACX_site6060]  11.7 ± 1.1
8. TAATAATATATTTGTAGTACACAATTTTTTATAACT [XGTACX_site3951]  11.6 ± 0.89
9. AATACAATATAAAGGTGTACATATATATATATATAT [XGTACX_site68]  11.4 ± 0.9
10. TATATATATCTGTACACACACACATATAAATAAATA [CACACA_site4405]  11.4 ± 1
11. AACACATAAAAAAGGTGTACCATAAAATATACATAC [XGTACX_site4478]  11.4 ± 0.76
12. AAAAAAAAAAAAAGATGTACATATATTTTTATTATA [XGTACX_site654]  11.4 ± 0.96
13. AAATATAAAAGTATATGTACATATATATATATATAT [XGTACX_site7446]  11.2 ± 0.64
14. AAGTTTTATTTAAATTGTACTAAAATTTTTATATTA [XGTACX_site7065]  11 ± 0.69
15. TATACACATATATAAAGTACATATATGTGTAAAAAA [XGTACX_site8582]  11 ± 0.64
16. ATATGCCTAATAAAATGTACGTTTGTTTTATTTATT [XGTACX_site3833]  11 ± 0.49
17. TAGTAATATATATTTTGTACATAAAATAATATATAA [XGTACX_site7971]  10.9 ± 0.59
18. AATAAATAAATATATACACACATATATCTGTACATA [CACACA_site9034]  10.9 ± 0.67
19. TAATATATTAATTTTTGTACTTAATTATATGTTTTT [XGTACX_site5654]  10.9 ± 0.63
20. AAAGACAAAAGGAATTGTACATAATATATAAAATAT [XGTACX_site2923]  10.8 ± 0.54
21. ATATATAAAATATATTGTACATTAACATATATATTT [XGTACX_site2055]  10.7 ± 0.43
22. TAAAGTTATGCAATAACACACATATACAATACATAT [CACACA_site6698]  9.98 ± 0.057
23. TATTTTTTAAAAAAATGTCATAAAATTTCTTTTTTC [XGTACX_negctrl_site271]  9.9
24. TGATGCAAGATATATACACACATATAAATATAAATA [CACACA_site7429]  9.8 ± 0.042
25. TAAGCCAAGGGATAAATAAAATAACAAAATGAAATC [GTGCAC_negctrl_site601]  9.66 ± 0.36

Source: the supplement of paper PMC11417369
